High-throughput results as filed in PubChem BioAssay.
A selection: hits, their analogues and other compounds. The true share with any hit is near 9.3%.
ELG1 genotox – qHTS screen for small molecules that induce genotoxicity in human embryonic kidney (HEK293T) cells expressing luciferase-tagged ELG1 | HEK293T ELG1-luciferase reporter, luminescence, 16 h | Potency, µM (titrated, usually from 46 µM), without a hit: at the highest dose activity change, positive = activation, usual class: activators | 330,000 compounds, 1.3% hits; further: % of control where 0% means no effect; nearly all actives have a fitted effect of over 60% in size
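Quantitative HTS format in 1536-well plates. HEK293T ELG1-luciferase reporter cells receive test compound and are incubated 16 hr at 37 °C, 5% CO2; ONE-Glo added, 30 min room temperature, then luminescence read.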
ELG1 DNA repair – qHTS screen for small molecules that inhibit ELG1-dependent DNA repair in human embryonic kidney (HEK293T) cells expressing luciferase-tagged ELG1; HEK293T ELG1-luciferase reporter, luminescence, 16 h; DNA damage induced by 5-fluorouridine; 330,000 compounds, 2.3% hits; Potency, µM (doses to about 46.1 µM), for the others: at the top dose activity change, negative = inhibition, most hits filed as inhibitors; further: on the % scale 0 is the no-effect control and ±100 the full control effect; nearly all actives have a fitted effect of over 55% in size
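Luminescence from the luciferase reporter, measured 30 min after ONE-Glo reagent at room temperature, was the read-out. Beforehand, 2,000 cells per well were exposed for 16 hr at 37 °C to 5-fluorouridine together with compound or vehicle.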
Rab9 promoter act – qHTS Assay for Rab9 Promoter Activators; 320,000 compounds, 2.8% hits; Huh7 Rab9 promoter-luciferase reporter, luminescence, 24 h; AID 485297, 2010; Potency, µM (series often up to 9.22 µM), for the others: at the top dose activation, negative = inhibition, most hits filed as activators; further: % of control where 0% means no effect; nearly all actives have a fitted effect of over 60% in size
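Huh7 cells stably carrying Rab9 promoter–luciferase reporter, plated 1500 cells/well, compound added after 2 h and incubated 24 h at 37 °C; luciferase luminescence then read after 10 min with detection reagent.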
FLuc modulator – qHTS profiling assay for firefly luciferase inhibitor/activator using purifed enzyme and Km concentrations of substrates (counterscreen for miR-21 project); Potency, µM (titrated, usually from 57.5 µM), for inactives: at the highest dose activity change, negative = inhibition, usual class: inhibitors; Luciferin 4-monooxygenase (Photinus pyralis), P08659; purified FLuc, Km substrates, luminescence inhibition; AID 588342, 2011; 360,000 compounds, 6.9% hits;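 further: plate controls were vehicle for no effect and reference inhibitor for full effect; nearly all actives have a fitted effect of over 55% in size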
Target sequence (P08659 whole entry, looked up): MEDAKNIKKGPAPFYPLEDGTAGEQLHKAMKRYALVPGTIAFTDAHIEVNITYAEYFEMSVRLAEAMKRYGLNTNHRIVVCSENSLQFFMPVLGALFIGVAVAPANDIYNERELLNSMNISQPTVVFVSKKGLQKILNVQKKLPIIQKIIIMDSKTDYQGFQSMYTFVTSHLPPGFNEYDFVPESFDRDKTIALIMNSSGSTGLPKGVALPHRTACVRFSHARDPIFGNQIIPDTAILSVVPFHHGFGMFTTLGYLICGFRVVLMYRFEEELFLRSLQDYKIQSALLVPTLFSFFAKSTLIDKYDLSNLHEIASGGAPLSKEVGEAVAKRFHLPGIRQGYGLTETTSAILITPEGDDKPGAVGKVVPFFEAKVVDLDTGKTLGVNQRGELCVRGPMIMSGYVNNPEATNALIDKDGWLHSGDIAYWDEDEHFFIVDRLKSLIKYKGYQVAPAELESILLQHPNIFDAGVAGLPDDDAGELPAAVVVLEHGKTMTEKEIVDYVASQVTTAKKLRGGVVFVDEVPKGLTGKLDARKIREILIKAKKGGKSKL
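Purified P. pyralis luciferase, 10 nM final, with Km-level 10 uM D-luciferin and 10 uM ATP in 50 mM Tris acetate pH 7.5, 10 mM Mg acetate, 0.01% Tween-20, 0.05% BSA; 6-point qHTS titration about 60 µM downward; luminescence read.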
NPC1 prom act – qHTS Assay for NPC1 Promoter Activators; Huh7 NPC1 promoter luciferase reporter, 24 h; 320,000 compounds, 2.4% hits; Potency, µM (highest dose often 9.22 µM), for the others: top-dose activation, usual class: activators; further: % of control where 0% means no effect; nearly all actives have a fitted effect of over 60% in size
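Huh7 reporter cells (NPC1 promoter driving luciferase) are dosed with compound for 24 h at 37 °C, 5% CO2; luciferase detection reagent is then added and luminescence measured after 10 min at ambient temperature.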
SMN2 splice up – qHTS Assay for Enhancers of SMN2 Splice Variant Expression; HEK293 SMN2-luciferase splicing reporter, luminescence, 30-36 h; Potency, µM (doses to about 46.1 µM), inactives show at the highest dose activity change, positive = activation, usual class: activators; 210,000 compounds, 2.8% hits; AID 1458, 2008; further: % of control where 0% means no effect; nearly all actives have a fitted effect of over 55% in size
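HEK293 cells carry an SMN2 minigene-luciferase reporter in which exon 7 inclusion puts luciferase in frame. Cells were seeded at 2000 cells/well, attached for 10-12 hours, then exposed to compounds for 30-36 hours at 37C before ONE-Glo luminescence.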
* hit, by the source's call; ? = inconclusive; nt = no result given; [ ] = remark or other dose. The call rests on the fitted dose curve; in most records, active means well fitted curve in the direction sought with a large enough effect; inconclusive means small, poorly fitted or top-dose-only effect, or another doubt; inactive means no such curve, though single readings can be large; an effect the other way counts as inactive or inconclusive. Potency means the concentration at half of the fitted maximal effect.

SMILES	ELG1 genotox	ELG1 DNA repair	Rab9 promoter act	FLuc modulator	NPC1 prom act	SMN2 splice up
O=C(CC(C(=O)O)c1cccc(Cl)c1)c1ccccc1 (configuration not stated)	-1%	1%	-11%	2%	0%	nt
Clc1ccc(OCc2nc3ccccc3[nH]2)cc1	?	?	1.1µM*	3.4µM*	2µM*	11µM*
CN(C)S(=O)(=O)c1cccc(NC(=O)c2cncc(Br)c2)c1	-3%	-19%	5%	-16%	6%	-5%
N#C/C(=C\c1ccc(-c2ccccc2Cl)o1)C(=O)Nc1nc2ccccc2s1	5%	?	0%	?	8%	-15%
CCCc1nn2c(=O)cc(COC(=O)C3CCCCC3)nc2s1	nt	nt	nt	-17%	nt	nt
Cc1cc2cc(CNC(=O)Nc3cccc(Cl)c3)ccc2n1C	23µM*	-15%	0%	-4%	1%	-25%
O=C(N/N=C/c1ccco1)Nc1ccccc1	?	?	4µM*	19µM*	3.2µM*	nt
CC1CCc2c(sc3nc(CN4CCOCC4)nc(NS(=O)(=O)c4cccc([N+](=O)[O-])c4)c23)C1 (configuration not stated)	-11%	?	-2%	0%	1%	-51%
CCc1cccc(C)c1NC(=O)c1cc2ccccc2o1	nt	nt	nt	-5%	nt	-29%
Cc1cccc(N2CCN(C(=O)Cn3cnc4c3c(=O)n(C)c(=O)n4C)CC2)c1C	-5%	21µM*	-5%	-2%	-6%	-30%
Cn1nc(-c2ccccc2F)c2cc(C(=O)NCc3ccc(Cl)cc3)sc21	nt	nt	nt	-6%	nt	6%
Fc1cccc(CSc2ncnc3c2ncn3[C@H]2CCCS2)c1	nt	nt	nt	nt	nt	2%[9.22 µM]
Cc1cc(C(=O)CSc2nnnn2C)c(C)n1C1CC1	?	?	2.8µM*	?	?	10µM*
CCN(CC)c1ccc(NC(=S)NC(=O)c2ccco2)cc1	?	?	1.6µM*	15µM*	?	7.9µM*
COc1nc(-c2ccccc2)cc(-c2ccc(OC)c(OC)c2)n1	-12%	?	8%	?	5%	20%
COc1ccc(C(=O)Nc2cccc(NC(C)=O)c2)cc1OC	2%	?	-7%	?	1%	12%
CC(=O)c1ccc(NC(=O)Nc2cccc(Cl)c2)cc1	?	?	1.3µM*	17µM*	1.4µM*	11µM*
NCCN	nt	nt	nt	nt	nt	3%
Cc1nn(-c2nc3ccccc3s2)c(C)c1Oc1ccccc1O	?	?	3.2µM*	2.4µM*	3.5µM*	?
Cc1[nH]c2ccccc2c1/C=N/NC(=O)c1cc(-c2ccccc2)n[nH]1	-11%	21µM*	-3%	24µM*	-12%	nt
Cc1ccsc1/C=C1/SC(N2CCOCC2)=NC1=O	20%	?	24%	21µM*	21%	?
CCOC(=O)c1c(C)[nH]c(C(=O)OCc2ccc(F)cc2)c1C	15µM*	?	1.6µM*	4.8µM*	2.2µM*	nt
Cc1cc(C(=O)N/N=C/C(Cl)=C/c2ccccc2)c(C)o1	1%	10%	24%	9.5µM*	20%	nt
CC(=O)c1ccc(NC(=O)CN(C)S(=O)(=O)c2cc3c(cc2Cl)NC(=O)CO3)cc1	nt	nt	nt	1%	nt	nt
O=C(Nc1nc(-c2ccccc2)cs1)C1CCCCN1S(=O)(=O)c1ccccc1 (configuration not stated)	1%	?	1%	-1%	9%	-38%
C/C(=C\C(=S)Nc1ccccc1)Nc1ccc2ccccc2c1	26%	?	14%	17µM*	16%	-2%
